Here are results for 25 molecules from PubChem BioAssay (NCI).

The panel holds about 83,000 compounds, 20% with a hit somewhere; the sample as a whole holds those more often.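 Single-concentration screen, 48 h exposure, 96-well plates. Endpoint: percent growth. Below 10 = active.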 The source made the active and inactive calls.

For the assay, the system named is MDA-MB-468 breast. The assay is described as follows: NCI-60 one-dose screen, 48 h (100 = growth as untreated, 0 = no growth, -100 = all killed). Conditions: 10 µM unless noted.
Take `O=C(O)c1nn(-c2ccc(Cl)cc2)nc1N1CCCC1`: the growth is 86% (inactive).

Take `CC/C=C\C[C@H](O)C/C=C1/C(=O)C=C[C@@H]1C/C=C\CCCCO`: the growth is 16.5% (inactive).

In the case of `COc1ccc(-c2nc(C#N)c(NCC(c3ccc(Cl)cc3)N3CCCCC3)o2)cc1` (stereo not given), the growth was 93.3% (inactive).

Turning to `Cc1c(Cc2ccccc2)c(=O)oc2c(C)c(OCc3n[nH]c(=S)o3)ccc12`, the growth is 77.7% (inactive).

Regarding `COc1ccc(C2C=C(c3ccc(N)cc3)N=C3SC=CN32)cc1OC` (stereo not given), the growth was 101% (inactive).

Regarding `CCOC(=O)C1CSC(C)(C(=O)OCC)N1` (stereo not given), the growth was 105% (inactive).

With `C#C[C@]1(O)CC[C@H]2[C@@H]3CC=C4c5sc(Nc6ccccc6)nc5CC[C@]4(C)[C@H]3CC[C@@]21C`, the growth was 7.27% (active).

With `CC(C)(C)Nc1nc2c(OCCc3ccccc3)cccn2c1-c1cccc(Oc2ccccc2)c1`, the growth is -12.7% (active).

Take `Fc1cc2c(cc1Cl)N(c1ncnc3ccc(-c4ccc5n[nH]nc5c4)cc13)CC2`: the growth is 40.2% (inactive).

With `COc1cc(/C=C/C(=O)c2c(-c3ccc(Cl)cc3)nc3sc(C)nn23)cc(OC)c1OC`, the growth was 65.7% (inactive).

Regarding `CCOP(C)(=O)/C(Cc1ccc(OC)c(OC)c1)=N\O` (stereo not given), the growth is 96.5% (inactive).

On to `CCOC(=O)c1c(C)nc2ccccc2c1/C=C/c1cccs1`, for which the growth is -2.39% (active).

`O=C(/C=C/c1cccc(Cl)c1Cl)Nc1ncc(Cc2ccccc2Cl)s1`: the growth was 10.4% (inactive).

As to `CC1OC(n2c3ccccc3c3c4c(c5c6ccccc6[nH]c5c32)C(=O)N(CCN2CCCC2)C4=O)CC(O)C1O` (stereo not given), the growth was 26.2% (inactive).

For the molecule `O=C1C=CC2(NN=C(c3ccccc3)N2c2cccc(Cl)c2)C(Cl)=C1` (stereo not given), the growth is 71.7% (inactive).

Regarding `CC1NC(C)c2ccc3ccccc3c2O1` (stereo not given), the growth was 109% (inactive).

Regarding `O=C(/C=C/c1ccc(C(F)(F)F)cc1)c1ccc(Nc2nc(NCCO)nc(N3CCOCC3)n2)cc1`, the growth was 20.4% (inactive).

Regarding `CC(C)OCCCNCC(=O)Nc1ccc(S(=O)(=O)c2ccc(NC(=O)CNCCCOC(C)C)cc2)cc1`, the growth is 92.7% (inactive).

For the molecule `CC1Cc2c(Cl)ncnc2N(C)c2ccccc21` (stereo not given), the growth was -31.5% (active).

Turning to `CC(=O)Nc1ccc(C=Nc2ccc3ccccc3c2)cc1`, the growth is 107% (inactive).

In the case of `C(=C(\C1=NCCN1)n1cnc2ccccc21)/c1ccc2ccccc2c1`, the growth was 26.2% (inactive).

Turning to `C=CCc1cc(Cl)cc2c(OC(C)=O)c(C(C)=O)c(-c3ccccc3)nc12`, the growth is 116% (inactive).

For the molecule `O=C(CSc1nc2sc3c(c2c(=O)n1-c1ccc(Cl)cc1)CCCC3)NNC(=O)Nc1ccc(Cl)c(C(F)(F)F)c1`, the growth was -42.4% (active).

Consider `C/C(=C(/c1ccccc1)c1ccc(N2C(=O)c3cccc4c(NCc5ccccc5)ccc(c34)C2=O)cc1)c1ccccc1`, for which the growth is 116% (inactive).

Consider `Clc1ccc(-c2nnc(Cn3ccnc3)o2)cc1`, for which the growth is 104% (inactive).
